Laboratory results as given in PubChem BioAssay (NCATS).
Results filed as inconclusive are left out. Active and inactive are the calls of the source. Calls come from the whole dose curve; as a rule, active = well fitted curve in the direction sought with a large enough effect; inconclusive = small, poorly fitted or top-dose-only effect, or another doubt; inactive = no such curve, though single readings can be large; an effect the other way counts as inactive or inconclusive.

Columns and labels:
CRL-7250 = normal cell line; assay: Cytotoxic Profiling of Annotated Libraries Using Quantitative High-Throughput Screening (AID 1296008); settings: Five cell lines viability, CellTiter-Glo ATP luminescence, 48-72 h; max response: hits give low values; note: nearly all actives have a fitted effect of over 60% in size; for max response: % is set by controls: 0 for no effect and ±100 for the full control effect
Method in brief: (§1)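 Cells exposed to compounds for 48 or 72 hr at 37 degrees Celsius. Viability read as ATP-coupled luminescence with CellTiter-Glo after 10 min at room temperature.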

HEK293 = assay: as above; settings: Five cell lines viability, CellTiter-Glo ATP luminescence, 48-72 h; max response: hits give low values
Method in brief: as §1

HaCat [1] = assay: as above; settings: Five cell lines viability, CellTiter-Glo ATP luminescence, 48-72 h; max response: hits give low values
Method in brief: as §1

KB-3-1 = assay: as above; settings: Five cell lines viability, CellTiter-Glo ATP luminescence, 48-72 h; max response: hits give low values
Method in brief: as §1

NIH3T3 [2] = assay: as above; settings: Five cell lines viability, CellTiter-Glo ATP luminescence, 48-72 h; max response: hits give low values
Method in brief: as §1

HACAT [3] = assay: qHTS assay to identify novel small-molecules to repurpose for Merkel cell carcinoma treatment (AID 1296009); settings: MCC and control cell lines, CellTiter-Glo viability, 72 h; at 44.8 µM (top of the series) unless noted; note: nearly all actives have a fitted effect of over 60% in size
Method in brief: (§2)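 Dose-response viability screen; 72 hr exposure at 37 degree celsius; CellTiter-Glo added, 10 min room temperature, luminescence read; RLUs scaled between no-cell and DMSO wells.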

NIH3T3 [4] = assay: as above; settings: MCC and control cell lines, CellTiter-Glo viability, 72 h; at 44.8 µM (top of the series) unless noted
Method in brief: as §2

C33A = assay: Primary qHTS to identify gynecologic anti-cancer compounds using libraries of approved drugs and bioactive compounds (AID 1345084); settings: Gynecologic cancer cell panel viability, ATPlite luminescence, 48 h; series mostly up to 57.5 µM; note: % is set by controls: 0 for no effect and ±100 for the full control effect; nearly all actives have a fitted effect of over 55% in size
Method in brief: (§3)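 ATP-based viability (ATPlite), 1,000 cells/well, 16 h pre-incubation, 48 h compound at 37 C, 5% CO2, 15 min RT before read.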

CAOV3 = assay: as above; settings: Gynecologic cancer cell panel viability, ATPlite luminescence, 48 h; series mostly up to 57.5 µM
Method in brief: as §3

CASKI = assay: as above; settings: Gynecologic cancer cell panel viability, ATPlite luminescence, 48 h; series mostly up to 57.5 µM
Method in brief: as §3

Es-2 = assay: as above; settings: Gynecologic cancer cell panel viability, ATPlite luminescence, 48 h; series mostly up to 57.5 µM
Method in brief: as §3

HeLa = assay: as above; settings: Gynecologic cancer cell panel viability, ATPlite luminescence, 48 h; series mostly up to 57.5 µM
Method in brief: as §3

Hek293T = assay: as above; settings: Gynecologic cancer cell panel viability, ATPlite luminescence, 48 h, control line for the selectivity index; series mostly up to 57.5 µM
Method in brief: as §3

JEG-3 = assay: as above; settings: Gynecologic cancer cell panel viability, ATPlite luminescence, 48 h; series mostly up to 57.5 µM
Method in brief: as §3

OV90 = assay: as above; settings: Gynecologic cancer cell panel viability, ATPlite luminescence, 48 h; series mostly up to 57.5 µM
Method in brief: as §3

PA-1 = assay: as above; settings: Gynecologic cancer cell panel viability, ATPlite luminescence, 48 h; series mostly up to 57.5 µM
Method in brief: as §3

C[C@@H]1O[C@@H](O[C@@H]2[C@@H](O)[C@H](O[C@H]3[C@H](O[C@H]4CC[C@@]5(C)C(CC[C@]6(C)C5CC=C5[C@@H]7CC(C)(C)CC[C@]7(C(=O)O[C@@H]7O[C@H](CO)[C@@H](O)[C@H](O)[C@H]7O)CC[C@]56C)C4(C)C)O[C@H](C(=O)O)[C@@H](O)[C@@H]3O)OC[C@H]2O)[C@H](O)[C@H](O)[C@H]1O (some centres undefined)
inactive: max response (CRL-7250) 2.65% | max response (HEK293) -0.54% | outcome (HaCat [1]) | outcome (KB-3-1) | outcome (NIH3T3 [2]) | outcome (HACAT [3]) inactive [at 9.27 µM] | outcome (NIH3T3 [4]) inactive [at 9.27 µM] | activity change, negative = cytotoxicity (C33A) -13.9% [at 11.6 µM] | activity change, negative = cytotoxicity (CAOV3) -6.12% [at 11.6 µM] | activity change, negative = cytotoxicity (CASKI) -1.32% [at 11.6 µM] | activity change, negative = cytotoxicity (Es-2) -9.99% [at 11.6 µM] | activity change, negative = cytotoxicity (HeLa) -3.66% [at 11.6 µM] | activity change, negative = cytotoxicity (Hek293T) -0.983% [at 11.6 µM] | activity change, negative = cytotoxicity (JEG-3) -0.837% [at 11.6 µM] | activity change, negative = cytotoxicity (OV90) 0.961% [at 11.6 µM] | activity change, negative = cytotoxicity (PA-1) 4.95% [at 11.6 µM]

C/C=C/C(=O)OC1/C=C/C(O)C(OC(C)=O)CCC(=O)OC1C (centres undefined)
inactive: max response (CRL-7250) -1.17% | max response (HEK293) 3.73% | outcome (HaCat [1]) | max response (KB-3-1) -2.1% | outcome (NIH3T3 [2]) | outcome (HACAT [3]) | outcome (NIH3T3 [4]) | Potency (C33A) | Potency (CAOV3) | outcome (CASKI) | Potency (Es-2) | Potency (HeLa) | Potency (Hek293T) | Potency (JEG-3) | Potency (OV90) | Potency (PA-1)

Cc1cn(-c2cc(NC(=O)c3ccc(C)c(Nc4nccc(-c5cnccn5)n4)c3)cc(C(F)(F)F)c2)cn1
inactive: max response (CRL-7250) -3.34% | max response (HEK293) -20.5% | outcome (HaCat [1]) | max response (KB-3-1) -2.9% | outcome (NIH3T3 [2]) | outcome (HACAT [3]) | outcome (NIH3T3 [4]) | Potency (C33A) | Potency (CAOV3) | outcome (CASKI) | Potency (Es-2) | Potency (HeLa) | Potency (Hek293T) | Potency (JEG-3) | Potency (OV90) | Potency (PA-1)

C[C@H](O)C(O)(C(=O)OCc1ccccc1NC(=O)CCC(N)C(=O)O)[C@H](C)O (some centres undefined)
inactive: max response (CRL-7250) -7.85% | max response (HEK293) -11.8% | outcome (HaCat [1]) | outcome (KB-3-1) | outcome (NIH3T3 [2]) | outcome (HACAT [3]) inactive [at 17.4 µM] | outcome (NIH3T3 [4]) inactive [at 17.4 µM] | Potency (C33A) | Potency (CAOV3) | outcome (CASKI) | Potency (Es-2) | Potency (HeLa) | Potency (Hek293T) | Potency (JEG-3) | Potency (OV90) | Potency (PA-1)

O=C(c1ccc(Cl)c([N+](=O)[O-])c1)N1CCN(c2ccccc2F)CC1
inactive: max response (CRL-7250) -5.45% | max response (HEK293) 0.0452% | outcome (HaCat [1]) | outcome (KB-3-1) | outcome (NIH3T3 [2]) | outcome (HACAT [3]) | outcome (NIH3T3 [4]) | Potency (C33A) | Potency (CAOV3) | outcome (CASKI) | Potency (Es-2) | Potency (HeLa) | Potency (Hek293T) | Potency (JEG-3) | Potency (OV90) | Potency (PA-1)

O=C1C(Cl)=C(N2CCOCC2)C(=O)N1c1ccc(Cl)c(Cl)c1
inactive: outcome (CRL-7250) | max response (HEK293) -3.24% | outcome (HaCat [1]) | outcome (KB-3-1) | outcome (NIH3T3 [2]) | outcome (HACAT [3]) inactive [at 17.4 µM] | outcome (NIH3T3 [4]) inactive [at 17.4 µM] | Potency (C33A) | Potency (CAOV3) | outcome (CASKI) | Potency (Es-2) | Potency (HeLa) | Potency (Hek293T) | Potency (JEG-3) | Potency (OV90) | Potency (PA-1)

COC(=O)C1(O)C(OC(C)=O)CCC2C3(CC(c4ccoc4)OC3=O)C(C)=CCC21C(=O)OC (centres undefined)
inactive: max response (CRL-7250) -2.77% | max response (HEK293) 4.98% | outcome (HaCat [1]) | max response (KB-3-1) 9.04% | outcome (NIH3T3 [2]) | outcome (HACAT [3]) inactive [at 17.4 µM] | outcome (NIH3T3 [4]) inactive [at 17.4 µM] | Potency (C33A) | Potency (CAOV3) | outcome (CASKI) | Potency (Es-2) | Potency (HeLa) | Potency (Hek293T) | Potency (JEG-3) | Potency (OV90) | Potency (PA-1)

COc1cc(/C=C/C(=O)O)ccc1O[C@@H]1O[C@H](CO)[C@@H](O)[C@H](O)[C@H]1O[C@@H]1OC[C@](O)(CO)[C@H]1O
inactive: outcome (CRL-7250) | max response (HEK293) -3.47% | outcome (HaCat [1]) | max response (KB-3-1) 0.854% | outcome (NIH3T3 [2]) | outcome (HACAT [3]) inactive [at 17.4 µM] | outcome (NIH3T3 [4]) inactive [at 17.4 µM] | Potency (C33A) | Potency (CAOV3) | outcome (CASKI) | Potency (Es-2) | Potency (HeLa) | Potency (Hek293T) | Potency (JEG-3) | Potency (OV90) | Potency (PA-1)

CCCCNc1nc(N)c2[nH]c(=O)n(Cc3ccc(OCCN(C)C)nc3)c2n1
inactive: max response (CRL-7250) -6.94% | max response (HEK293) -20.1% | outcome (HaCat [1]) | outcome (KB-3-1) | outcome (NIH3T3 [2]) inactive; activator | outcome (HACAT [3]) | outcome (NIH3T3 [4]) inactive; activator | Potency (C33A) | Potency (CAOV3) | outcome (CASKI) | Potency (Es-2) | Potency (HeLa) | Potency (Hek293T) | Potency (JEG-3) | Potency (OV90) | Potency (PA-1)
